The campaign covered roughly 5,500 compounds. About 2,000 (36%) were called active. Inconclusive results (about 18%) are left out. Rule as the data show it: active = normalized growth mostly below about 0.91 (no sharp cut-off); inconclusive = no clear call, values can overlap the other calls; inactive = mostly above about 0.92. Some of the results follow.
Test: chemical genetic growth profiling, strain panel (AID 1159580);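 also: tested at 20 µM; growth read once vehicle control cultures reached saturation at 30 °C; 1 = growth at the plate median or of vehicle wells; lower values mean less growth of the strain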
Conditions: growth OD

Measured: normalized growth

OC[C@H]1O[C@@H](O[C@H]2[C@H](O)[C@@H](O)[C@@H](O)O[C@@H]2CO)[C@H](O)[C@@H](O)[C@@H]1O
inactive: S. cerevisiae deletion strains, locus YJR075W, strain HOC1, active compounds read low 1.02 | S. cerevisiae deletion strains, locus YKL009W, strain mrt4, active compounds read low 1.1 | S. cerevisiae deletion strains, locus YKL068W, active compounds read low 1 | S. cerevisiae deletion strains, locus YKL085W, strain MDH1 (second series), active compounds read low 1.04 | S. cerevisiae deletion strains, locus YKL085W, strain MDH1, active compounds read low 1.04 | S. cerevisiae deletion strains, locus YKL160W, strain elf1, active compounds read low 1.02 | S. cerevisiae deletion strains, locus YKL190W, strain CNB1, active compounds read low 1.01 | S. cerevisiae deletion strains, locus YKR001C, strain vps1, active compounds read low 1.02 | S. cerevisiae deletion strains, locus YKR026C, strain gcn3, active compounds read low 0.992 | S. cerevisiae deletion strains, locus YKR091W, strain srl3, active compounds read low 1 | S. cerevisiae deletion strains, locus YLL001W, strain dnm1, active compounds read low 0.98 | S. cerevisiae deletion strains, locus YLL026W, active compounds read low 0.994 | S. cerevisiae deletion strains, locus YLL041C, strain sdh2, active compounds read low 1.02 | S. cerevisiae deletion strains, locus YLR027C, strain aat2, active compounds read low 1.01 | S. cerevisiae deletion strains, locus YLR039C, strain RIC1, active compounds read low 1.11 | S. cerevisiae deletion strains, locus YLR058C, strain SHM2, active compounds read low 1.02 | S. cerevisiae deletion strains, locus YLR102C, strain apc9, active compounds read low 1.02 | S. cerevisiae deletion strains, locus YLR113W, strain HOG1, active compounds read low 1.06 | S. cerevisiae deletion strains, locus YLR221C, strain rsa3, active compounds read low 0.98 | S. cerevisiae deletion strains, locus YLR258W, strain gsy2, active compounds read low 1.01 | S. cerevisiae deletion strains, locus YLR262C, strain YPT6 (second series), active compounds read low 1.04 | S. cerevisiae deletion strains, locus YLR262C, strain YPT6, active compounds read low 1.05 | S. cerevisiae deletion strains, locus YLR268W, strain sec22, active compounds read low 1.04 | S. cerevisiae deletion strains, locus YLR320W, strain mms22, active compounds read low 0.997 | S. cerevisiae deletion strains, locus YLR330W, strain CHS5, active compounds read low 1.02 | S. cerevisiae deletion strains, locus YLR342W, strain FKS1 (second series), active compounds read low 1.09 | S. cerevisiae deletion strains, locus YLR342W, strain FKS1, active compounds read low 1.01 | S. cerevisiae deletion strains, locus YLR357W, strain rsc2, active compounds read low 0.975 | S. cerevisiae deletion strains, locus YLR370C, strain arc18, active compounds read low 1.01 | S. cerevisiae deletion strains, locus YLR371W, strain rom2, active compounds read low 1.01 | S. cerevisiae deletion strains, locus YLR384C, strain iki3, active compounds read low 0.992 | S. cerevisiae deletion strains, locus YLR418C, strain cdc73, active compounds read low 0.975 | S. cerevisiae deletion strains, locus YML016C, strain PPZ1, active compounds read low 1.01 | S. cerevisiae deletion strains, locus YML032C, strain rad52, active compounds read low 1 | S. cerevisiae deletion strains, locus YML120C, strain ndi1, active compounds read low 1.01 | S. cerevisiae deletion strains, locus YML124C, strain tub3, active compounds read low 1.01 | S. cerevisiae deletion strains, locus YMR058W, strain fet3, active compounds read low 1 | S. cerevisiae deletion strains, locus YMR078C, strain ctf18, active compounds read low 1.01 | S. cerevisiae deletion strains, locus YMR125W, strain sto1, active compounds read low 0.993 | S. cerevisiae deletion strains, locus YMR129W, active compounds read low 1.01 | S. cerevisiae deletion strains, locus YMR205C, strain PFK2, active compounds read low 1.01 | S. cerevisiae deletion strains, locus YMR223W, strain ubp8, active compounds read low 0.993 | S. cerevisiae deletion strains, locus YMR231W, strain pep5, active compounds read low 0.992 | S. cerevisiae deletion strains, locus YMR263W, strain SAP30, active compounds read low 1.01 | S. cerevisiae deletion strains, locus YMR307W, strain GAS1, active compounds read low 1.07 | S. cerevisiae deletion strains, locus YNL067W, strain RPL9B, active compounds read low 1.02 | S. cerevisiae deletion strains, locus YNL071W, strain lat1, active compounds read low 1.02 | S. cerevisiae deletion strains, locus YNL153C, strain GIM3, active compounds read low 1.01 | S. cerevisiae deletion strains, locus YNL183C, strain NPR1, active compounds read low 0.968 | S. cerevisiae deletion strains, locus YNL209W, strain ssb2, active compounds read low 1.01 | S. cerevisiae deletion strains, locus YNL233W, strain BNI4, active compounds read low 1.01 | S. cerevisiae deletion strains, locus YNL248C, strain rpa49, active compounds read low 0.98 | S. cerevisiae deletion strains, locus YNL250W, strain rad50, active compounds read low 1.03 | S. cerevisiae deletion strains, locus YNL271C, strain bni1, active compounds read low 1.02 | S. cerevisiae deletion strains, locus YNL298W, strain CLA4, active compounds read low 0.999 | S. cerevisiae deletion strains, locus YNL307C, strain MCK1, active compounds read low 1.02 | S. cerevisiae deletion strains, locus YNL322C, strain KRE1 (second series), active compounds read low 0.996 | S. cerevisiae deletion strains, locus YNL322C, strain KRE1, active compounds read low 1.02 | S. cerevisiae deletion strains, locus YNR049C, strain mso1, active compounds read low 0.998 | S. cerevisiae deletion strains, locus YNR052C, strain pop2, active compounds read low 1.01 | S. cerevisiae deletion strains, locus YOL006C, strain TOP1, active compounds read low 1.15 | S. cerevisiae deletion strains, locus YOL012C, strain htz1 1.74 | S. cerevisiae deletion strains, locus YOL147C, strain pex11, active compounds read low 1.01 | S. cerevisiae deletion strains, locus YOR001W, strain rrp6, active compounds read low 0.988 | S. cerevisiae deletion strains, locus YOR061W, strain CKA2, active compounds read low 1.03 | S. cerevisiae deletion strains, locus YOR069W, strain VPS5, active compounds read low 1.01 | S. cerevisiae deletion strains, locus YOR070C, strain gyp1, active compounds read low 1 | S. cerevisiae deletion strains, locus YOR080W, strain dia2, active compounds read low 0.988 | S. cerevisiae deletion strains, locus YOR083W, strain WHI5, active compounds read low 1.06 | S. cerevisiae deletion strains, locus YOR106W, strain vam3, active compounds read low 1.04 | S. cerevisiae deletion strains, locus YOR136W, strain idh2, active compounds read low 1.01 | S. cerevisiae deletion strains, locus YOR144C, strain elg1, active compounds read low 1 | S. cerevisiae deletion strains, locus YOR184W, strain ser1, active compounds read low 1.02 | S. cerevisiae deletion strains, locus YOR231W, strain MKK1, active compounds read low 1 | S. cerevisiae deletion strains, locus YOR265W, strain rbl2, active compounds read low 1 | S. cerevisiae deletion strains, locus YOR270C, strain vph1, active compounds read low 1.13 | S. cerevisiae deletion strains, locus YOR290C, strain snf2, active compounds read low 1.03 | S. cerevisiae deletion strains, locus YOR316C, strain cot1, active compounds read low 1.02 | S. cerevisiae deletion strains, locus YPL051W, strain arl3, active compounds read low 0.992 | S. cerevisiae deletion strains, locus YPL078C, strain atp4, active compounds read low 1.01 | S. cerevisiae deletion strains, locus YPL106C, strain sse1, active compounds read low 1.02 | S. cerevisiae deletion strains, locus YPL240C, strain hsp82, active compounds read low 1 | S. cerevisiae deletion strains, locus YPL241C, strain CIN2, active compounds read low 1 | S. cerevisiae deletion strains, locus YPL256C, strain CLN2, active compounds read low 0.975 | S. cerevisiae deletion strains, locus YPR119W, strain clb2, active compounds read low 1.01 | S. cerevisiae deletion strains, locus YPR141C, strain kar3, active compounds read low 1 | S. cerevisiae deletion strains, locus YPR163C, strain tif3, active compounds read low 1 | S. cerevisiae deletion strains, locus YPR167C, strain met16, active compounds read low 1.02 | S. cerevisiae deletion strains, strain wtn01, active compounds read low 1.06 | S. cerevisiae strains, strain wild type, active compounds read low 1.02
